Measurements from PubChem BioAssay AID1159580 (chemical genetic matrix, 2015).
Values joined by “and” are separate entries in the source; they are usually repeats but may differ in a detail not shown here. Equal entries are not always repeated. In all, about 5,500 compounds went through this assay and about 2,000 (36%) were called active. Roughly 18% stayed inconclusive and do not appear here. Cut-off read from the data, not from the text of the source: active = normalized growth mostly below about 0.91 (no sharp cut-off); inconclusive = no clear call, values can overlap the other calls; inactive = mostly above about 0.92. The list shows a part of the results.

Assay: chemical genetic growth profiling, strain panel (AID 1159580);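 note: tested at 20 µM; growth read once vehicle control cultures reached saturation at 30 °C; 1 = growth at the plate median or of vehicle wells; lower values mean less growth of the strain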
Conditions: S. cerevisiae deletion strains, growth OD

Measured: normalized growth

O=C(Cn1ccnc1[N+](=O)[O-])NCCO
inactive: locus YAL013W, strain DEP1, hits give low values 0.996 | locus YAL021C, strain ccr4, hits give low values 1.02 | locus YAL026C, strain drs2, hits give low values 1.02 | locus YAL030W, strain snc1, hits give low values 1.01 | locus YBL061C, strain skt5, hits give low values 1.03 | locus YBR009C, strain hhf1, hits give low values 1.02 | locus YBR021W, strain FUR4, hits give low values 1.03 | locus YBR023C, strain chs3, hits give low values 1.02 | locus YBR171W, strain sec66, hits give low values 1.04 | locus YBR229C, strain ROT2, hits give low values 1.01 | locus YBR231C, strain swc5, hits give low values 1 | locus YBR279W, strain paf1, hits give low values 1 | locus YCL011C, strain gbp2, hits give low values 1.01 | locus YCL016C, strain dcc1, hits give low values 1.02 | locus YCL029C, strain bik1, hits give low values 1.02 | locus YCL061C, strain MRC1, hits give low values 1.01 | locus YCL069W, strain vba3, hits give low values 1.01 | locus YCR088W, strain abp1, hits give low values 1.01 | locus YDL005C, strain med2, hits give low values 1.02 | locus YDL035C, strain GPR1, hits give low values 1.02 | locus YDL040C, strain nat1, hits give low values 1.01 | locus YDL074C, strain BRE1, hits give low values 0.99 | locus YDL101C, strain DUN1, hits give low values 1 | locus YDL134C, strain PPH21, hits give low values 0.996 | locus YDL185W, strain tfp1, hits give low values 0.999 | locus YDL192W, strain arf1, hits give low values 1.01 | locus YDR001C, strain nth1, hits give low values 1.01 | locus YDR069C, strain doa4, hits give low values 1.02 | locus YDR101C, strain arx1, hits give low values 1.01 | locus YDR137W, strain rgp1, hits give low values 1.05 | locus YDR150W, strain NUM1, hits give low values 0.998 | locus YDR159W, strain sac3, hits give low values 1.02 | locus YDR162C, strain NBP2, hits give low values 0.985 | locus YDR195W, strain ref2 1.02 | locus YDR297W, strain sur2, hits give low values 1.01 | locus YDR318W, strain mcm21, hits give low values 1.03 | locus YDR334W, strain swr1, hits give low values 1.01 | locus YDR335W, strain msn5, hits give low values 1.01 | locus YDR388W, hits give low values 1.01 | locus YDR392W, strain spt3, hits give low values 1.03 | locus YDR502C, strain sam2, hits give low values 0.988 | locus YEL003W, strain gim4, hits give low values 1 | locus YEL037C, strain rad23, hits give low values 1.02 | locus YEL061C, strain CIN8 (second series), hits give low values 1.01 | locus YEL061C, strain CIN8, hits give low values 1 | locus YER015W, strain faa2, hits give low values 1 | locus YER016W, strain bim1, hits give low values 1.01 | locus YER110C, hits give low values 1 | locus YER111C, strain swi4, hits give low values 1.02 | locus YER155C, strain BEM2 (second series), hits give low values 1.01 | locus YER155C, strain BEM2, hits give low values 1 | locus YER167W, strain BCK2, hits give low values 1.03 | locus YFR010W, strain ubp6, hits give low values 1.02 | locus YGL078C, strain dbp3, hits give low values 0.983 | locus YGL086W, strain mad1, hits give low values 1.03 | locus YGL167C, strain pmr1, hits give low values 1.02 | locus YGL173C, strain kem1, hits give low values 1.01 | locus YGL227W, strain vid30, hits give low values 1.01 | locus YGL240W, strain doc1, hits give low values 1.02 | locus YGL248W, strain PDE1, hits give low values 0.999 | locus YGL253W, strain hxk2, hits give low values 0.982 | locus YGR078C, strain PAC10, hits give low values 0.995 | locus YGR135W, strain pre9, hits give low values 0.988 | locus YGR229C, strain SMI1, hits give low values 0.999 | locus YGR252W, strain gcn5, hits give low values 1.09 | locus YHR013C, strain ard1, hits give low values 1.04 | locus YHR027C, strain rpn1, hits give low values 1.01 | locus YHR030C, strain SLT2, hits give low values 1.01 and 0.984 | locus YHR079C, strain IRE1 (second series), hits give low values 1.01 | locus YHR079C, strain IRE1, hits give low values 0.998 | locus YHR094C, strain hxt1, hits give low values 1.01 | locus YHR129C, strain ARP1, hits give low values 1.01 | locus YHR142W, strain chs7, hits give low values 1.02 | locus YHR200W, strain rpn10, hits give low values 1.01 | locus YIL066C, strain RNR3, hits give low values 1.01 | locus YIL073C, strain SPO22, hits give low values 1.04 | locus YIL125W, strain kgd1, hits give low values 0.997 | locus YIR030C, strain dcg1, hits give low values 1.01 | locus YJL092W, strain hpr5, hits give low values 1.02 | locus YJL095W, strain BCK1 (second series), hits give low values 1.01 | locus YJL095W, strain BCK1, hits give low values 1.01 and 0.995 | locus YJL115W, strain asf1, hits give low values 1.01 | locus YJL129C, strain trk1, hits give low values 1.02 | locus YJL134W, strain LCB3, hits give low values 1.01 | locus YJL154C, strain vps35, hits give low values 1.02 | locus YJL166W, strain qcr8, hits give low values 1.01 | locus YJL168C, strain set2, hits give low values 1.01 | locus YJL187C, strain SWE1 (second series), hits give low values 0.999 | locus YJL187C, strain SWE1, hits give low values 1.01 | locus YJR043C, strain POL32, hits give low values 1.04 | locus YJR066W, strain TOR1, hits give low values 0.972
